Screening results deposited in PubChem BioAssay by National Center for Advancing Translational Sciences (NCATS).
Rows were chosen to be rich in hits. Some 4.2% of all compounds tested hit in one or more screens of this group.
ClpP mod = qHTS Assay for Activators of ClpP; ATP-dependent Clp protease proteolytic subunit (Bacillus subtilis (strain 168)), P80244; purified B. subtilis ClpP, FRET peptide cleavage, 20 min; Potency, µM (highest dose often 57.5 µM), for the others: at the highest dose activity change, negative = active; hit rate 1.9% among 340,000; AID 651965, 2013; active means well fitted falling curve with a large enough effect; inconclusive means small, poorly fitted or top-dose-only effect; inactive means no such curve, though single readings can be large or run the other way; further: potency means the concentration at half of the fitted maximal effect; the source files actives as falling curves though it sought activators and does not explain the sign; nearly all actives have a fitted effect of over 65% in size
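Buffer: 100 mM Tris/HCl pH8, 100 mM KCl, 0.05% low protease BSA, 2.5% glycerol, 0.01% Tween-20. ClpP 10 microg/mL final; 20 min RT; delta FRET normalized to ADEP and DMSO controls.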
Sfp inh = blocks B. subtilis Sfp PPTase activity | Q9F4F7 | Biochemical Sfp PPTase activity, qHTS | hit rate 3.5% among 310,000 | Potency, µM, for the others: largest response in the series, negative = inhibition, hits mostly inhibitors | AID 1490;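 further: the enzyme is Sfp with the accession as filed and its product quenches rhodamine fluorescence; potency means the concentration at half of the fitted maximal effect; 0% = enzyme reaction without inhibitor and -100% = no enzyme wells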
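Fluorescence-quenching assay with 15 nM Sfp, 5 uM rhodamine-CoA and 12.5 uM BHQ-2-labelled ybbR peptide in pH 7.6 Hepes/MgCl2 buffer. Enzyme was pre-incubated with compound for 15 min at room temperature. Rate was taken from the 30-min fluorescence change (525/598 nm).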
TCR activator = T cell receptor activation; primary human leukocytes, anti-CD3, IL-2 HTRF, 48 h; Potency, µM (titrated, usually from 9.22 µM), for inactives: at the top dose activation of IL-2 secretion, usual class: activators; 330,000 tested, under 10 active; AID 504894; further: % of control where 0% means no effect
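Compounds are tested in HTS on primary human leukocytes co-incubated with a-CD3 beads for 48 hr. IL-2 output is measured by time-resolved FRET.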
uPA surface inh = cell surface uPA generation inhibition | cell surface uPA generation assay, qHTS | Potency, µM (series often up to 38.3 µM), inactives show top-dose activity change, negative = inhibition, hits mostly inhibitors | hit rate 0.31% among 330,000 | AID 540303; active means well fitted inhibition curve with a large enough effect; inconclusive means small, poorly fitted or top-dose-only effect; inactive means no such curve, though single readings can be large or run the other way; tested in mouse RAW 264.7 cells; further: potency means the concentration at half of the fitted maximal effect; on the % scale 0 is the no-effect control and ±100 the full control effect; nearly all actives have a fitted effect of over 55% in size
Numbers without * were called inactive; [ ] = another dose, or the depositor's remark. Unless noted, the call rests on the fitted dose curve; in most records, active means well fitted curve in the direction sought with a large enough effect; inconclusive means small, poorly fitted or top-dose-only effect, or another doubt; inactive means no such curve, though single readings can be large; an effect the other way counts as inactive or inconclusive.

Screening CC(C)NC(=O)N(C)C[C@@H]1Oc2c(NC(=O)C3CCOCC3)cccc2C(=O)N([C@@H](C)CO)C[C@H]1C returned ClpP mod -1%, TCR activator 1% and uPA surface inh 20%.
`CNC(=O)c1cc2cc(OC)ccc2n1CCN(Cc1ccccc1)Cc1ccccc1` gave ClpP mod 22µM*, Sfp inh 13%, TCR activator 3% and uPA surface inh -2%.
Screening COc1ccccc1/C=C/C(=O)OCC(=O)Nc1ccc2c(c1)OCCO2 returned ClpP mod 46%, TCR activator -6% and uPA surface inh -1%.
Cc1nc(S/C(=C/c2ccc(-c3cccc(Cl)c3)o2)C(=O)O)n[nH]1 was read as ClpP mod 1%, Sfp inh 45µM*, TCR activator 4% and uPA surface inh 1%.
Screening CCc1cc(=O)oc2c(C)c(OC(C)C(=O)NCC3CCC(C(=O)O)CC3)ccc12 (centres undefined) returned ClpP mod 5%, Sfp inh 13%, TCR activator 6% and uPA surface inh 9%.
`CN(C)c1ccc(-c2sc(Nc3ccccc3)n[n+]2-c2ccc(F)cc2)cc1` gave ClpP mod -5%, Sfp inh -10%, TCR activator -5% and uPA surface inh 10%.
Screening COc1ccc(CCNC(=O)/C=C/c2ccco2)cc1 returned ClpP mod -1%, Sfp inh -61%, TCR activator -21% and uPA surface inh -19%.
Screening O=C(CSC1=Nc2ccccc2C2=NC(Cc3ccccc3)C(=O)N12)Nc1ccccc1F (centres undefined) returned ClpP mod -13%.
Screening CC(NC(=O)COC(=O)c1ccc[nH]c1=O)c1ccccc1 (centres undefined) returned TCR activator 4% and uPA surface inh 2%.
Cc1ccc(NC(=O)Cn2c(=O)n(-c3ccc(C)cc3)c(=O)c3c2cnn3C)cc1 was read as ClpP mod -1%.
CCC(=O)N1CCc2cc(CNC(=O)c3ccc(OC)cc3)ccc21 was read as ClpP mod -2%.
CCc1ccc(Nc2n[n+](-c3ccccc3)c(-c3ccc(N(CC)CC)cc3)s2)cc1 was read as ClpP mod 4%, Sfp inh 50µM*, TCR activator 2% and uPA surface inh inconclusive.
Cc1cnc(CNc2ncncc2-c2ccc(N(C)C)cc2)cn1 was read as Sfp inh 79µM*.
CCCc1cc(=O)oc2cc(C)c3c(C)coc3c12 was read as ClpP mod inconclusive, Sfp inh 5%, TCR activator -2% and uPA surface inh -8%.
Screening CCN1CCN(CCOCCOc2ccccc2)CC1 returned ClpP mod -1%, Sfp inh 50µM*, TCR activator 0% and uPA surface inh 24%.
Screening CC(C)c1onc(C(=O)Nc2sc3c(c2C#N)CCC3)c1[N+](=O)[O-] returned Sfp inh 56µM*, TCR activator 3% and uPA surface inh 0%.
Screening O=C(OCCN1CCCCC1)c1ccc(Cl)cc1 returned ClpP mod 1%, Sfp inh 89µM*, TCR activator -5% and uPA surface inh -6%.
`COc1ccc(CCNC(=O)c2ccc(Cn3c(=O)c4ccccc4n(Cc4ccc(F)cc4Cl)c3=O)cc2)cc1OC` gave ClpP mod 1%.
O=C(NCc1ccccc1Cl)C1=CC=CN2CCS(=O)(=O)N=C12 was read as ClpP mod 4%, TCR activator -2% and uPA surface inh inconclusive.
S=c1[nH]nc(-c2cnccn2)n1-c1ccccc1 was read as ClpP mod -1%, Sfp inh 56µM*, TCR activator -13% and uPA surface inh -1%.
C=CCc1cccc2cc(C(=O)Nc3ccc(S(=O)(=O)Nc4nnc(CC)s4)cc3)c(=O)oc12 was read as ClpP mod -2%, Sfp inh 79µM*, TCR activator 0%[46.1 µM] and uPA surface inh 5%.
For Cc1cc2oc(=O)c(CC(=O)NCCCO)c(C)c2c2occ(C(C)(C)C)c12 the results were ClpP mod 4%, Sfp inh -15%, TCR activator 0% and uPA surface inh inconclusive.
Screening CCCCCNC(=O)c1c[nH]c2ccc(S(=O)(=O)N3CCC4(CC3)OCCO4)cc2c1=O returned ClpP mod 16µM*, Sfp inh 22%, TCR activator 0% and uPA surface inh 3%.
For CCN(CC)CCNc1nc(-c2ccco2)c2c(c1C#N)CC(C)(C)OC2 the results were ClpP mod inconclusive, Sfp inh 5%, TCR activator 0% and uPA surface inh 2%.
`COC(=O)C1=C(C(=O)OC)[C@@H]2N(Cc3ccccc3)c3ccccc3[C@@]23C[C@@H](CO)N(C(=O)NC2CCCC2)C3=N1` gave ClpP mod 2%, Sfp inh -2%, TCR activator -15% and uPA surface inh -3%.
`CC(C)CSCC1OC(n2cnc3c(N)nccc32)C(O)C1O` (centres undefined) gave ClpP mod 1%.
